Source: PubChem BioAssay
Values joined by “and” are separate entries in the source; they are usually repeats but may differ in a detail not shown here. Equal values may be shown once.

Experiment: viability loss with induced miR-34 in A549 – imaging, A549 dox-inducible miR-34, nuclei and caspase counts, primary screen (AID 1347080); further: test concentration not given here
Conditions: A549 miR-34 inducible, Hoechst nuclei count, 48 h; measured here: relative caspase fold change +Dox/-Dox
`CCOC(=O)c1cncn1[C@@H](C)c1ccccc1` showed a fold change of 0.906. For `Clc1ccc(C(Cn2ccnc2)OCc2csc3c(Cl)cccc23)c(Cl)c1` (stereo not given), the fold change was 0.728 and 1. `C[C@]12CC[C@H](O)C[C@H]1CC[C@@H]1[C@@H]2C[C@@H](O)[C@]2(C)[C@@H](C3=CC(=O)OC3)CC[C@]12O` showed a fold change of 1.4. Compound `C[C@]12Cc3cn[nH]c3CC1CCC1C2CC[C@@]2(C)C1CC[C@]2(C)O` (stereo not given in full) has a fold change of 1.42. `CC1CCCC(O)CCCCCc2cc(O)cc(O)c2C(=O)O1` (stereo not given) gave a fold change of 1.75. Work on `C#CC(C)(O)CC` (stereo not given) yielded a fold change of 1.03. `CCC(=O)OC(Cc1ccccc1)(c1ccccc1)C(C)CN(C)C` (stereo not given) showed a fold change of 0.845. Compound `C(#CCN1CCCC1)CN1CCCC1` has a fold change of 1.28. For `CN1[C@@H]2CC[C@H]1CC(OC1c3ccccc3CCc3ccccc31)C2` (stereo not given in full), the fold change was 0.451. With `CN[C@@H]1[C@@H](O)[C@@H](O[C@@H]2[C@@H](O)[C@H](O[C@H]3O[C@H]([C@@H](C)NC)CC[C@H]3N)[C@@H](N)C[C@H]2N)OC[C@]1(C)O` the fold change was 1.03. `C[N+]1([O-])[C@@H]2CC(OC(=O)[C@H](CO)c3ccccc3)C[C@H]1[C@@H]1O[C@@H]12` (stereo not given in full) showed a fold change of 1.03. In the case of `CN[C@@H]1[C@@H](O)[C@@H](O[C@@H]2[C@@H](O)[C@H](O[C@H]3O[C@H]([C@@H](C)NC)CC[C@H]3N)[C@@H](N)C[C@H]2N)OC[C@]1(C)O` (tested in a mixture with another compound), the fold change is reported as 0.941. Work on `Oc1ccc2c3c1OC1C(O)CC[C@@]4(O)C(C2)N(CC2CCC2)CC[C@]314` (stereo not given in full) yielded a fold change of 1.82. For `C[C@]12CC(=CO)C(=O)CC1CCC1C2CC[C@@]2(C)C1CC[C@]2(C)O` (stereo not given in full), the fold change was 2.87. For `CCC1C(=O)OCC1Cc1cncn1C` (stereo not given), the fold change was 1.4 and 2.3 and 1.43. Compound `CN1CC[C@@]2(C)c3cc(O)ccc3N(C)[C@H]12` has a fold change of 0.758. Compound `C=C(C)[C@@H]1C2C(=O)O[C@H]1[C@H]1OC(=O)[C@@]34OC3C[C@]2(O)[C@@]14C` (stereo not given in full) has a fold change of 0.911. `C[C@]12CC[C@H](O)C[C@H]1CC[C@@H]1[C@@H]2CC[C@]2(C)[C@@H](C3=CC(=O)OC3)CC[C@]12O` gave a fold change of 1.54. Work on `CCC(C)(C)O` yielded a fold change of 0.901. Compound `Nc1cc2c(ncn2CCOCP(=O)(O)O)c(=O)[nH]1` has a fold change of 1.02. Compound `CCCCCC[C@H]1C(=O)O[C@H](C)C(NC(=O)c2cccc(NC=O)c2O)C(=O)O[C@@H](C)[C@@H]1OC(=O)CC(C)C` (stereo not given in full) has a fold change of 0.771. `C[C@]12CCC(O)CC1=CCC1C2CC[C@@]2(C)C1CC[C@]2(C)O` (stereo not given in full) gave a fold change of 1.41. With `Oc1cc2c(cc1O)C1c3ccccc3CNC1CC2` (stereo not given) the fold change was 2.62. Work on `CC(C)(O)C1C2OC(=O)C1[C@]1(O)CC3O[C@]34C(=O)OC2[C@]14C` (stereo not given in full) (tested in a mixture with another compound) yielded a fold change of 1.55. `CC(=O)OCC(=O)[C@H]1CC[C@H]2[C@@H]3CC[C@H]4C[C@H](O)CC[C@]4(C)[C@H]3C(=O)C[C@]12C` gave a fold change of 0.588.

Same assay, conditions: A549 miR-34 inducible, Hoechst nuclei count, 48 h; measured here: total cells with miR-34 induction; stronger effect = lower value
For `CNC1CC(c2ccc(Cl)c(Cl)c2)c2ccccc21` (stereo not given), the cell count was 5010. In the case of `CCCCCN(C)CCC(O)(P(=O)(O)O)P(=O)(O)O`, the cell count is reported as 10500 and 8850. Work on `CNc1ccc2oc(C[C@@H]3OC4(CC[C@@H]3C)O[C@H](C(C)C(=O)c3ccc[nH]3)[C@H](C)C[C@H]4C)nc2c1C(=O)O` (stereo not given in full) yielded a cell count of 885. In the case of `CCC1(C)CC(=O)NC(=O)C1`, the cell count is reported as 8070 and 7990. Compound `C[C@]12CC[C@@H](O)C[C@@H]1CC[C@@H]1[C@@H]2CC[C@]2(C)C(=O)CC[C@@H]12` has a cell count of 8170. Compound `Oc1ccc2c3c1O[C@H]1c4oc5ccccc5c4C[C@@]4(O)[C@@H](C2)N(CC2CC2)CC[C@]314` has a cell count of 9980. For `C[C@]12CC[C@H]3[C@@H](CC[C@]4(O)C[C@@H](O)CC[C@]34C=O)[C@@]1(O)CC[C@@H]2C1=CC(=O)OC1`, the cell count was 773. In the case of `C[C@]12CCC(=O)CC1CCC1C2CC[C@@]2(C)C1CC[C@]2(C)O` (stereo not given in full), the cell count is reported as 9370. `C[C@]12CCC(=O)C=C1CC[C@@H]1[C@@H]2C(=O)C[C@]2(C)C(=O)CC[C@@H]12` gave a cell count of 9500. Work on `CN1C[C@H](CO)C=C2c3cccc4[nH]cc(c34)C[C@H]21` yielded a cell count of 8450. `C[N+]1(C)C2CC[C@H]1CC(OC(=O)C(CO)c1ccccc1)C2` (stereo not given in full) gave a cell count of 8910. Work on `O=C1OCCN1N=Cc1ccc([N+](=O)[O-])o1` yielded a cell count of 7950. In the case of `CN1[C@@H]2CC[C@H]1CC(OC(=O)C1C=Nc3ccccc31)C2` (stereo not given in full), the cell count is reported as 8760 and 8980. Work on `C[C@]12CCC3[C@@H](CC[C@@H]4C[C@H](O)CC[C@]34C)[C@@H]1CCC2=O` (stereo not given in full) yielded a cell count of 8930. With `CCC1=C[C@@H]2CN3CCc4c([nH]c5ccccc45)[C@@](C(=O)OC)(C2)[C@@H]13` the cell count was 8480 and 6230. Compound `CCOC(=O)c1cncn1[C@@H](C)c1ccccc1` has a cell count of 8390. With `Clc1ccc(C(Cn2ccnc2)OCc2csc3c(Cl)cccc23)c(Cl)c1` (stereo not given) the cell count was 7030 and 8370. `C[C@]12CC[C@H](O)C[C@H]1CC[C@@H]1[C@@H]2C[C@@H](O)[C@]2(C)[C@@H](C3=CC(=O)OC3)CC[C@]12O` showed a cell count of 550. `C[C@]12Cc3cn[nH]c3CC1CCC1C2CC[C@@]2(C)C1CC[C@]2(C)O` (stereo not given in full) gave a cell count of 8110. In the case of `CC1CCCC(O)CCCCCc2cc(O)cc(O)c2C(=O)O1` (stereo not given), the cell count is reported as 8720. `C#CC(C)(O)CC` (stereo not given) showed a cell count of 8040. Work on `CCC(=O)OC(Cc1ccccc1)(c1ccccc1)C(C)CN(C)C` (stereo not given) yielded a cell count of 9110. Compound `C(#CCN1CCCC1)CN1CCCC1` has a cell count of 8550. With `CN1[C@@H]2CC[C@H]1CC(OC1c3ccccc3CCc3ccccc31)C2` (stereo not given in full) the cell count was 8290. In the case of `CN[C@@H]1[C@@H](O)[C@@H](O[C@@H]2[C@@H](O)[C@H](O[C@H]3O[C@H]([C@@H](C)NC)CC[C@H]3N)[C@@H](N)C[C@H]2N)OC[C@]1(C)O`, the cell count is reported as 10000. In the case of `C[N+]1([O-])[C@@H]2CC(OC(=O)[C@H](CO)c3ccccc3)C[C@H]1[C@@H]1O[C@@H]12` (stereo not given in full), the cell count is reported as 8380. In the case of `CN[C@@H]1[C@@H](O)[C@@H](O[C@@H]2[C@@H](O)[C@H](O[C@H]3O[C@H]([C@@H](C)NC)CC[C@H]3N)[C@@H](N)C[C@H]2N)OC[C@]1(C)O` (tested in a mixture with another compound), the cell count is reported as 8090. In the case of `Oc1ccc2c3c1OC1C(O)CC[C@@]4(O)C(C2)N(CC2CCC2)CC[C@]314` (stereo not given in full), the cell count is reported as 8530. For `C[C@]12CC(=CO)C(=O)CC1CCC1C2CC[C@@]2(C)C1CC[C@]2(C)O` (stereo not given in full), the cell count was 9400. For `CCC1C(=O)OCC1Cc1cncn1C` (stereo not given), the cell count was 9120 and 8440 and 10400. `CN1CC[C@@]2(C)c3cc(O)ccc3N(C)[C@H]12` gave a cell count of 8570. In the case of `C=C(C)[C@@H]1C2C(=O)O[C@H]1[C@H]1OC(=O)[C@@]34OC3C[C@]2(O)[C@@]14C` (stereo not given in full), the cell count is reported as 8720. For `C[C@]12CC[C@H](O)C[C@H]1CC[C@@H]1[C@@H]2CC[C@]2(C)[C@@H](C3=CC(=O)OC3)CC[C@]12O`, the cell count was 557. `CCC(C)(C)O` gave a cell count of 9020. In the case of `Nc1cc2c(ncn2CCOCP(=O)(O)O)c(=O)[nH]1`, the cell count is reported as 3380. With `CCCCCC[C@H]1C(=O)O[C@H](C)C(NC(=O)c2cccc(NC=O)c2O)C(=O)O[C@@H](C)[C@@H]1OC(=O)CC(C)C` (stereo not given in full) the cell count was 3300. `C[C@]12CCC(O)CC1=CCC1C2CC[C@@]2(C)C1CC[C@]2(C)O` (stereo not given in full) gave a cell count of 9340. `Oc1cc2c(cc1O)C1c3ccccc3CNC1CC2` (stereo not given) showed a cell count of 9630. `CC(C)(O)C1C2OC(=O)C1[C@]1(O)CC3O[C@]34C(=O)OC2[C@]14C` (stereo not given in full) (tested in a mixture with another compound) showed a cell count of 9380. For `CC(=O)OCC(=O)[C@H]1CC[C@H]2[C@@H]3CC[C@H]4C[C@H](O)CC[C@]4(C)[C@H]3C(=O)C[C@]12C`, the cell count was 8940.
